Screens from PubChem BioAssay.
An excerpt weighted towards active compounds, which were near 10% of everything screened.
hNpr1 antagonist: human Npr1 receptor antagonism; HEK293 hNpr1 GloSensor cGMP, ANP-stimulated luminescence; Potency, µM (top dose mostly 46.3 µM), most hits filed as inhibitors; P16066; 76,000 tested, 1.6% active; calls by dose curve; also: nearly all actives have a fitted effect of over 60% in size
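HEK293 cells stably expressing human Npr1 and cGMP GloSensor pGS-40F, loaded 2 h with 2% GloSensor reagent, given compound 30 min at room temperature. Luminescence read before and 20 min after 0.1 nM hNppA.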
Luciferase inh: blocks purified firefly luciferase enzyme activity. AID 1347043. Potency, µM (titrated, usually from 115 µM), most hits filed as inhibitors. purified P. pyralis luciferase, luminescence, biochemical. P08659. 76,000 tested, 2.5% active; also: nearly all actives have a fitted effect of over 65% in size
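Luminescence read by CCD imaging after purified firefly luciferase (10nM final) was added to substrate buffer holding 10uM D-luciferin and 10uM ATP, pH 7.5, pre-dosed with compound.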
NIH3T3 tox: cytotoxic compounds in NIH 3T3 cells | 94,000 tested, 4.3% active | Potency, µM (highest dose often 96.7 µM), usual class: inhibitors | AID 1345082 | NIH 3T3 viability, CellTiter-Glo ATP luminescence, 48-72 h; also: nearly all actives have a fitted effect of over 55% in size
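NIH 3T3 cells at 400 cells/well received 23 nL of compound by pintool and were incubated 48 or 72 h at 37 °C. Viability was read as ATP-coupled CellTiter-Glo luminescence.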
GPT2 inhibitor: GPT2 alanine aminotransferase inhibition. Q8TD30. Recombinant GPT2, coupled pyruvate oxidase/HRP Amplex Red fluorescence. Potency, µM (highest dose often 57.7 µM), hits mostly inhibitors. 100,000 tested, 0.25% active. AID 1671188; also: nearly all actives have a fitted effect of over 60% in size
Target sequence (Q8TD30 whole entry, looked up): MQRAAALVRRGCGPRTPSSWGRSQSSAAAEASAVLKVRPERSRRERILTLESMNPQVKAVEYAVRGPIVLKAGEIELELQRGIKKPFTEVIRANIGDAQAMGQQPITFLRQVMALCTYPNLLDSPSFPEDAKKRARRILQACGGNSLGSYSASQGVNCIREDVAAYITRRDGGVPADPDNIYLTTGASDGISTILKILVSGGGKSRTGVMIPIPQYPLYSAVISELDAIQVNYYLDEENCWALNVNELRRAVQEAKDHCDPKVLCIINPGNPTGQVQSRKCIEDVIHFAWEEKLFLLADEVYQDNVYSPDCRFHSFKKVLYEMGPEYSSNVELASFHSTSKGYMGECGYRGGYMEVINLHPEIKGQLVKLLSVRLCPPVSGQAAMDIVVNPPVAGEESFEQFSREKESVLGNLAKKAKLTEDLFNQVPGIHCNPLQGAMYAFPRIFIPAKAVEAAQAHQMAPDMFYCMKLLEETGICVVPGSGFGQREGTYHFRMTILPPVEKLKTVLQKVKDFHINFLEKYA
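Inhibition is scored from Amplex Red fluorescence generated when pyruvate oxidase and HRP act on pyruvate released by GPT2. Reactions contain 10ng/uL enzyme, 250uM a-KG and 2mM L-alanine and run 30 min at room temperature.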
HEK293 tox: kills HEK 293 cells; HEK 293 viability, ATP luminescence (CellTiter-Glo), 48-72 h; Potency, µM (doses to about 115 µM), actives largely listed as inhibitors; 94,000 tested, 6.6% active; AID 1345083; also: nearly all actives have a fitted effect of over 60% in size
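Cells seeded first (HEK 293, 250 cells/well), then compound added by pintool. Incubation ran 48 or 72 hr at 37 degree Celsius. CellTiter-Glo was added and luminescence imaged after 10 min at room temperature.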
A number is an active result; ! = not confirmed by another sample. Unless noted, calls follow the shape of the dose curve; as a rule, active = well fitted curve in the direction sought with a large enough effect; inconclusive = small, poorly fitted or top-dose-only effect, or another doubt; inactive = no such curve, though single readings can be large; an effect the other way counts as inactive or inconclusive.

For N#Cc1ccc(-c2cnc3[nH]cc(NC(=O)c4cccnc4)c3c2)cc1 the results were GPT2 inhibitor inactive.
For Cc1cccc(-c2cccc(CN3CCCC(C(=O)NC4CC4)C3)c2)c1 (stereo not drawn) the results were NIH3T3 tox inconclusive, GPT2 inhibitor inactive and HEK293 tox inconclusive.
For COc1ccc(NC(=O)N2CCC3(CC2)CN(c2ccccc2)C3=O)cc1OC the results were NIH3T3 tox inactive, GPT2 inhibitor inconclusive and HEK293 tox 39.8µM.
CC(C)c1ccc(NC(=O)CC2=C3CCCCC3N(C(C)C)C2=O)cc1 (stereo not drawn) was read as NIH3T3 tox inconclusive, GPT2 inhibitor inactive and HEK293 tox inconclusive.
CC(C)C[C@@H]1N[C@H](C(=O)NCc2ccccc2Cl)Cc2c[nH]c3cccc1c23 was read as hNpr1 antagonist inactive, Luciferase inh inactive, NIH3T3 tox 31.6µM, GPT2 inhibitor inactive and HEK293 tox 28.2µM.
`CC(C)(C)c1ccc(-c2cc(C[C@H]3CNCC[C@H]3CC(=O)N3CCCCC3)no2)cc1` gave hNpr1 antagonist inactive, Luciferase inh inactive, NIH3T3 tox 35.5µM, GPT2 inhibitor inactive and HEK293 tox inconclusive.
`Cc1noc(C)c1-c1cc2cc(CO)oc2c(NC2CCOCC2)n1` gave hNpr1 antagonist inactive, Luciferase inh inactive, NIH3T3 tox 25.1µM, GPT2 inhibitor inactive and HEK293 tox inconclusive.
For CCOCCOC1CCN(C(=O)c2ccc3cc[nH]c3c2)CC1 the results were hNpr1 antagonist inactive, Luciferase inh inactive, NIH3T3 tox inactive, GPT2 inhibitor inactive and HEK293 tox inactive.
For CC(C(=O)N1CCCN(c2cc(-c3ccc(Cl)cc3)[nH]n2)CC1)c1ccccc1 (stereo not drawn) the results were hNpr1 antagonist inconclusive, Luciferase inh inconclusive, NIH3T3 tox 35.5µM, GPT2 inhibitor inconclusive and HEK293 tox 39.8µM.
Screening O=C(OCc1ccccc1)N1CCOCC12CCN(Cc1c[nH]c3ccccc13)CC2 returned hNpr1 antagonist inactive, Luciferase inh inactive, NIH3T3 tox 35.5µM, GPT2 inhibitor inactive and HEK293 tox 56.2µM.
`O=C(Nc1ccccc1)c1cnc(-c2ccc(F)cc2)nc1-c1ccncc1` gave hNpr1 antagonist inactive, Luciferase inh inactive, NIH3T3 tox inconclusive, GPT2 inhibitor inactive and HEK293 tox inactive.
For O=C(c1cc(C2CC2)nc2c1c(C1CCCN1)nn2-c1ccccc1)N1CCC(F)CC1 (stereo not drawn) the results were NIH3T3 tox 32µM, GPT2 inhibitor inactive and HEK293 tox inconclusive.
COc1ccc(Cn2c(C3CCN(C(=O)COc4ccccc4)CC3)n[nH]c2=O)cc1 was read as hNpr1 antagonist inactive, Luciferase inh inactive, NIH3T3 tox inconclusive, GPT2 inhibitor inactive and HEK293 tox inactive.
Screening CN1CCC(N[C@H]2C[C@@H](Cc3cc(-c4ccc(F)cc4)on3)C2(C)C)CC1 returned hNpr1 antagonist inconclusive, Luciferase inh 63µM, NIH3T3 tox 7.1µM, GPT2 inhibitor inactive and HEK293 tox 8.9µM.
For O=C(COc1ccccc1)N1CCC(Oc2cnc3c(ccn3-c3cncnc3)c2)CC1 the results were hNpr1 antagonist inactive, Luciferase inh inactive, NIH3T3 tox inactive, GPT2 inhibitor inactive and HEK293 tox 89µM.
Screening Cc1ccccc1Cc1c(C)nc2c(C(=O)NCCc3noc(-c4cccnc4)n3)cnn2c1C returned NIH3T3 tox inconclusive, GPT2 inhibitor inactive and HEK293 tox 89.1µM.
For O=C(N1CCCC(n2cc(-c3nc(-c4ccccc4)no3)nn2)C1)C1(c2ccccc2)CC1 (stereo not drawn) the results were hNpr1 antagonist 14µM, Luciferase inh inconclusive, NIH3T3 tox inconclusive, GPT2 inhibitor inactive and HEK293 tox 45µM.
COCC(=O)N1CCC(N2C(=O)c3c(c(C)nn3-c3ccccc3)C2C)CC1 (stereo not drawn) was read as NIH3T3 tox 28µM! and HEK293 tox inactive.
`O=C1Nc2ccc(-c3cccs3)cc2C(=O)N2CC[C@H](NS(=O)(=O)c3cccs3)[C@@H]12` gave hNpr1 antagonist inactive, Luciferase inh inactive, NIH3T3 tox inconclusive, GPT2 inhibitor inactive and HEK293 tox inconclusive.
O=[S+]([O-])(NC1CCN(c2nc3ncccc3o2)C1)c1cccc(C(F)(F)F)c1 (stereo not drawn) was read as NIH3T3 tox inactive, GPT2 inhibitor inactive and HEK293 tox inactive.
`COc1cccc(-c2cc(C(=O)NCC(F)(F)F)c3cnn(C)c3n2)c1` gave NIH3T3 tox inconclusive and HEK293 tox inactive.
`O=C(O)CCn1ncc2cc(OCC3CCN(C(=O)c4cc(F)ccc4Cl)CC3)ccc21` gave Luciferase inh inactive, NIH3T3 tox 31.6µM, GPT2 inhibitor inactive and HEK293 tox inactive.
For COc1ccccc1-c1cccc(CN2CCCC(C(=O)NCC(F)F)C2)c1 (stereo not drawn) the results were NIH3T3 tox inconclusive, GPT2 inhibitor inactive and HEK293 tox 39.8µM.
Screening Cc1nn(-c2ccccc2)c2c1C(C(C)C)N(C1CCCN(C(=O)c3ccccc3F)C1)C2=O (stereo not drawn) returned NIH3T3 tox inconclusive and HEK293 tox 35µM.
For O=C(C1CCCC1)N1CCC2(CC1)CC(c1cccc(C(F)(F)F)c1)=NO2 the results were NIH3T3 tox inconclusive and HEK293 tox 44.7µM.
`COc1ccc(-c2noc(-c3ccc(N4C[C@H]5CC[C@H]4C5)nc3)n2)cc1` gave hNpr1 antagonist inconclusive, Luciferase inh 25µM, NIH3T3 tox inactive, GPT2 inhibitor inactive and HEK293 tox inconclusive.
For Cc1nn(C)c2nc(-c3ccccn3)nc(N3CCC(c4ccc(F)cc4)C3)c12 (stereo not drawn) the results were hNpr1 antagonist inactive, Luciferase inh inactive, NIH3T3 tox inactive, GPT2 inhibitor inconclusive and HEK293 tox 40µM.
`Cn1ncc2c(C(=O)N3CCN(Cc4ccccc4)CC3)cc(-c3ccc(Cl)cc3)nc21` gave NIH3T3 tox inconclusive, GPT2 inhibitor inactive and HEK293 tox 40µM.
For CC(NC(=O)C1(c2ccc(NS(C)(=O)=O)cc2)CCCCC1)c1ccccc1 (stereo not drawn) the results were hNpr1 antagonist inactive, Luciferase inh inactive, NIH3T3 tox inactive, GPT2 inhibitor inactive and HEK293 tox inactive.
O=c1n(-c2cccc(Cl)c2)nc2n1CCN([S+](=O)([O-])c1cccs1)C2 was read as NIH3T3 tox inactive, GPT2 inhibitor inactive and HEK293 tox inactive.
`CCOC(=O)[C@H]1C[C@]2(CCCCN(C)C2=O)N(C(=O)c2cc(C)oc2C)[C@H]1c1ccco1` gave NIH3T3 tox inactive and HEK293 tox inconclusive.
`CCN1c2cc(C(=O)Nc3ccc(Br)c(C)c3)ccc2C(=O)N2CCCCC21` (stereo not drawn) gave hNpr1 antagonist inactive, Luciferase inh inactive, NIH3T3 tox inconclusive, GPT2 inhibitor inactive and HEK293 tox inconclusive.
